From PubChem BioAssay AID602332 (National Center for Advancing Translational Sciences (NCATS), 2012) come the findings set out here.

Where “and” joins values, the source holds several entries; their conditions need not be identical. Equal values may be shown once. Hit rate of the full screen: of about 420,000 compounds, about 75 (0.02%) were called active. The list comes from a sample in which actives are over-represented; it also holds similar structures and randomly drawn compounds. Values without a mark were called inactive. Calls come from the whole dose curve; as a rule, active = well fitted activation curve with a large enough effect; inconclusive = small, poorly fitted or top-dose-only effect; inactive = no such curve, though single readings can be large or run the other way.
Potency is the fitted concentration of half-maximal effect.

A short description of this experiment: qHTS for Inducers of the Endoplasmic Reticulum Stress Response (ERSR) in Human Glioma: qHTS. For activation: % of control where 0% means no effect. Note: nearly all actives have a fitted effect of over 35% in size. As to conditions: U87-MG GRP78 promoter luciferase reporter, 16 h; activation: active compounds read high. The text has this:
Primary protein unfolding takes place for many diseases, including diabetes and hypoxia, , and triggers a reaction in the cells called ER stress response (ERSR). ). ERSR is designed as a repair mechanism, but ultimately leads to cell death via apoptosis if conditions triggering protein unfolding persist (1). The molecular clue to ERSR activation is the enhancement of the expression of key molecular chaperones, including the glucose regulated protein (GRP) 78. GRP78 is the main sensor for protein folding and the main actuator of the ERSR.
In a collaboration between the Southern Research Institute and the NIH Chemical Genomics Center, a cell based screen was developed that reliably uses GRP78 as a sensor to identify small molecules as inducers of ERSR. In resting conditions, GRP78 binds proteins and acts as a natural repressor. Once unfolded proteins are present in the ER, GRP78 releases some of the repressors and binds to the unfolded proteins. The release of the repressors executes the ERSR program. Using a human glioma cell line in a miniaturized, luminescent format, a high-throughput screen was developed to identify actuators of the ERSR.
(1) Soboloff, J. and S. A. Berger (2002). "Sustained ER Ca2+ depletion suppresses protein synthesis and induces activation-enhanced cell death in mast cells." J Biol Chem 277(16): 13812-20.
NIH Chemical Genomics Center [NCGC]
NIH Molecular Libraries Probe Centers Network [MLPCN]
Assay Submitter (PI): Maurizio Grimaldi, Southern Research Institute
Stable transfected human glioma cell line, U87-MG, are dispensed at density 1000 cells/well into Greiner white solid bottom 1536-well assay plates. Compounds are transferred via Kalypsys pin tool equipped with 1536-pin array (10nl slotted pins, V&P Scientific, San Diego, CA). The assay plates will be incubated for 16 hours and developed by adding appropriate quantities of the Promega Bright Glo reagent. The plates will be incubated at room temperature for 10 minutes prior to being transferred into a ViewLux high-throughput CCD imager (PerkinElmer), wherein end-point measurements of luminescence are acquired.
(In qHTS, concentration-response curves come from the screen itself.)
Consider `O=S(O)CNc1ccc(S(=O)(=O)c2ccc(NCS(=O)O)cc2)cc1`, for which the activation was -4.53%. Consider `CO[C@H]1COC(=O)[C@@H](C)NC(=O)C/C=C\[C@@H](C)[C@H](OC)COC(=O)C/C=C\[C@@H]1C`, for which the activation was -4.07%. On the same count and under the same terms, to `C/C(CCN1CCCCc2nc(C)c(C)cc21)=N\O[C@@H](C)c1cn([C@@H]2COC[C@@H]2O)nn1` belongs -4.19%; to `CO[C@@H]1COC(=O)C/C=C\[C@H](C)[C@@H](NS(=O)(=O)c2ccc(C)cc2)COC(=O)C/C=C\[C@@H]1C`, -3.94% and -2.29%; to `CCOC(=O)N1CCC(N2CCOc3ccc(CN4CCC(O)(c5cccnc5)CC4)cc3C2)CC1`, -2.68%. Same read-out and setting: to `O=C(NCC1Cc2cc(F)cc(-c3cnccn3)c2O1)C1COc2ccccc2O1` (centres undefined) belongs -2.7%; to `Cc1cc(C)cc(C#CC2C=CC(Oc3ccc(C4CCCC4)cc3)C(CO)O2)c1` (centres undefined), -1.34%; to `OCC1CCCN(c2nc3cc4c(cc3cc2CNCc2cccs2)OCO4)C1` (centres undefined), -3.02%. For the compound `C=CCC1CCC(=O)N2CCCC12` (centres undefined), the activation was -2.78%. In the case of `CC(=O)OC[C@H]1O[C@@H](O[C@H]2[C@H](O)[C@@H](OC(=O)c3ccccc3C(=O)O)[C@H](O)O[C@@H]2COC(C)=O)[C@H](O)[C@@H](OC(=O)c2ccccc2C(=O)O)[C@@H]1O`, the activation was -0.805%. The same measure, in the same setting: as for `C[C@H]1C[C@H]2[C@@H]3CCC4=CC(=O)C=C[C@]4(C)[C@@H]3C(=O)C[C@]2(C)[C@@]1(O)C(=O)CO`, the figure is -3.39%; as for `CN(C)c1ccc(/C=C/c2sc3ccccc3[n+]2C)cc1`, -8.55%.

On to `N[C@@H](C(=O)O)c1ccc(P(=O)(O)O)cc1`, for which the activation is -4.34%. Same read-out and setting: as for `CCCCc1nn(-c2ccccc2C(F)(F)F)c(=O)n1Cc1ccc(-c2ccccc2S(=O)(=O)NC(=O)c2sccc2C)cc1`, the figure is -2.91%; as for `Fc1ccc(Cl)cc1-c1nc(Nc2ccncc2)c2nccnc2n1`, -1.14%; as for `CN1[C@H]2CC(OC(=O)[C@@H](CO)c3ccccc3)C[C@H]1[C@H]1O[C@H]12` (some centres undefined), -4%. The same measure, in the same setting: as for `O=c1cc(-c2ccc(O)cc2)oc2c([C@@H]3O[C@H](CO)[C@@H](O)[C@H](O)[C@H]3O)c(O)cc(O)c12`, the figure is -0.663%; as for `C[C@@H]1O[C@@H](OC[C@H]2O[C@@H](Oc3cc(O)c4c(c3)O[C@H](c3ccc(O)c(O)c3)CC4=O)[C@H](O)[C@@H](O)[C@@H]2O)[C@H](O)[C@H](O)[C@H]1O`, -3.44%. Still for that read-out and setting: to `CCOc1ccc2nc(N3CCCN(CCCn4cccn4)CC3)nc(C)c2c1` belongs 0.4%; to `C=COC(=O)N1CCN(/[N+]([O-])=N/Oc2ccc([N+](=O)[O-])cc2[N+](=O)[O-])CC1`, -11%; to `Cc1ncc2c(c1CNS(=O)(=O)N(C)C)CCN(C(=O)c1ccccc1F)C2`, -3.66%.

Regarding `O=C1OC(C(O)CO)C(O)=C1O` (centres undefined), the activation was -2.25%.

For `COC(=O)C1=C(C)N(Cc2ccccc2)C2=C3C(=O)N(c4ccccc4)C(=O)C3[C@@](O)(C(=O)OC)C(=O)N2C1c1ccccc1` (some centres undefined), the activation is -1.87% and -3.39%. On to `CC(C)(C)c1ccc(OC2C=CC(C#Cc3ccccc3)OC2CO)cc1` (centres undefined), for which the activation was -2.6%. For the compound `COC(=O)[C@@H]1CC[C@H](C)[C@@H](c2ccc(C)cc2)N1C(=O)c1ccc(/C=N\O[C@@H](C)c2cn([C@H](CO)Cc3ccccc3)nn2)cc1`, the activation was -4.74% and -2.82%. Consider `COc1cc(-c2cccnc2)cc2c1OCCN(C(=O)Cc1csc(C)n1)C2`, for which the activation is -6.23%.

`COC(=O)NC(c1ccccc1)[C@]1(C(C)=O)CCCC1=O` (some centres undefined): the activation was -3.63%. On the same count and under the same terms, to `CCCC(=O)O[C@]1(C(=O)COC(=O)CC)CC[C@@H]2[C@@H]3CCC4=CC(=O)CC[C@]4(C)[C@H]3[C@@H](O)C[C@@]21C` belongs -2.74%; to `COC(=O)c1c(OCc2ccc(F)cc2)cc(=O)n2c1CCN(Cc1ccc3cccnc3c1)CC2`, -4.1%; to `CC(C)C(=O)NC(C)c1nnc2n1CCN(Cc1cccc3ncccc13)CC2` (centres undefined), -2.92%. As for `Cc1oc(-c2cccc(NC(=O)c3ccccc3)c2)nc1CNC(=O)c1cnc2ccccn2c1=O`, the activation was -3.8%. Regarding `COc1c(O)c2c(=O)cc(OC)c3c4c(OC)cc(=O)c5c(O)c(OC)c6c(c(c1C[C@@](C)(O)[C@H]6C(C)=O)c23)c54`, the activation was -6.89%. Consider `O=C1CCN(Cc2ccc(-c3ccccc3)cc2)CCN1Cc1ccccn1`, for which the activation was 2.1%.

Regarding `Cc1cc2oc(=O)cc(-c3ccccc3)c2c(C)c1/C=C/c1ccc(F)cc1`, the activation is -1.4%. Same read-out and setting: as for `COc1cc([C@@H]2c3cc4c(cc3[C@@H](O[C@@H]3O[C@@H]5CO[C@@H](C)O[C@H]5[C@H](O)[C@H]3O)[C@H]3COC(=O)[C@H]23)OCO4)cc(OC)c1OP(=O)(O)O`, the figure is -3.95%; as for `CN1CCN(/[N+]([O-])=N/Oc2ccc([N+](=O)[O-])cc2[N+](=O)[O-])CC1`, 20.9%. Still for that read-out and setting: to `C[C@]12CC[C@@H]3C(=CCc4cc(O)ccc43)[C@@H]1CCC2=O` belongs 2.61%. As to `Cc1c(S(=O)(=O)O)oc2c1C(=O)C(=O)c1c-2ccc2c1CCCC2(C)C`, the activation is -3.94%.

Take `CCOc1ccc(S(=O)(=O)Nc2cccc(C(=O)NCC3(N4CCCCC4)CCCCC3)c2)cc1`: the Potency is 15.8 µM (active). As for `N#Cc1ccccc1-c1ccc2ncnc(NCc3cccnc3)c2c1`, the activation is -2.79%. Turning to `O=c1c(CN2CCOc3ccc(CN4CCC(Oc5cccnc5)CC4)cc3C2)coc2ccccc12`, the activation was -1.61%. As for `CO[C@H]1[C@H](NC(=O)C(C)C)c2ccccc2C12CCN(Cc1cnc(N(C)C)s1)CC2`, the activation was -3.14%. Same read-out and setting: as for `Cn1nccc1C(=O)NCC1CCC2(CCN(Cc3c(O)ccc4ccccc34)CC2)O1` (centres undefined), the figure is -1.48%; as for `COc1ccc(/C=C/NC(=O)Cc2ccc(OC)c(OC)c2)cc1`, 0.885% and -3.87%.
